Source: PubChem (National Center for Advancing Translational Sciences (NCATS))
PNC assembly inh – inhibitors of perinucleolar compartment assembly. PC3M PTB-GFP, PNC prevalence imaging, 16 h; active compounds read low. activity change (PNC), negative = inhibition, % at 10 µM. 140,000 compounds, 3.1% hits;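 active means readout at or below -70, meaning at least 70% loss of cells showing the perinucleolar compartment, a nuclear body marking cancer cells; inconclusive means readout between -30 and a set limit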
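Compounds are pinned in duplicate onto adhered PC3M cells stably expressing GFP-tagged PTB and incubated 16 h at 37 C. Cells are then fixed, nuclei stained with Hoechst, and PNC-positive cells counted.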
Lamin A splicing – changes lamin A minigene splicing in HeLa cells. HeLa LMNA splicing GFP/RFP minigene ratio, 48 h. Potency, µM (top dose mostly 46.1 µM), usual class: inhibitors. 200,000 compounds, 0.01% hits; active means well fitted inhibition curve with a large enough effect in the signal ratio, with a control signal flat, not every such curve was filed as active; inconclusive means small, poorly fitted or top-dose-only effect, or effect the other way, or a change in a side signal; the % refers to the signal ratio
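S3 HeLa stable clones carrying a lamin A-EGFP splicing minigene plus DsRed2 were seeded at 600 cells/well in Opti-MEM with 2% FBS, pin-dosed and incubated 48 h at 37°C. Acumen cytometry (488 nm) gave the GFP/RFP total-intensity ratio.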
12-hLO inh – 12-hLO (ALOX12) enzyme inhibition | P18054 | purified 12-hLO, xylenol orange hydroperoxide absorbance | Potency, µM (highest dose often 57.1 µM), most hits filed as inhibitors | 150,000 compounds, 0.12% hits; active means well fitted inhibition curve with a large enough effect; inconclusive means small, poorly fitted or top-dose-only effect; further: nearly all actives have a fitted effect of over 55% in size
Target sequence (P18054 whole entry, looked up): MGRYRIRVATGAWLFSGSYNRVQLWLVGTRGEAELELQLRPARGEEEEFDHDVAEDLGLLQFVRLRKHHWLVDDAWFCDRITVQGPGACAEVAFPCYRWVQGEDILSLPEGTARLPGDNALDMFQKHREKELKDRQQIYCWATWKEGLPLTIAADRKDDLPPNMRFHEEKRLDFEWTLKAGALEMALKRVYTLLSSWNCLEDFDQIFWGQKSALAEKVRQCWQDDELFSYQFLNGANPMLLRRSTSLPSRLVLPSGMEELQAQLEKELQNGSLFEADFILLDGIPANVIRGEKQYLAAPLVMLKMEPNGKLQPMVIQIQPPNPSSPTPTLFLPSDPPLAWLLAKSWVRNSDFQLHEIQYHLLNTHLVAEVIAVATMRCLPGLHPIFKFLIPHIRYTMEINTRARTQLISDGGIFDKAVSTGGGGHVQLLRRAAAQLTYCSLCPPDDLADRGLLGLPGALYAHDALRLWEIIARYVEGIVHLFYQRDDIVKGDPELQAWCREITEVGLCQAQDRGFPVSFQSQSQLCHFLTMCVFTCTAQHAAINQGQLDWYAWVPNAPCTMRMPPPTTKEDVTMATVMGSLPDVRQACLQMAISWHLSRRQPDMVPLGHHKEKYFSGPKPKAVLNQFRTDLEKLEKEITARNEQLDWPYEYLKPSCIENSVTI
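Hydroperoxide formation by human 12-lipoxygenase from 40 uM arachidonic acid was followed colorimetrically via ferric-xylenol orange complex, using the 573/405 nm absorbance ratio. Enzyme concentration was 150 nM, with 30 min reaction at room temperature.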
HPGD inh – inhibitors of human 15-hydroxyprostaglandin dehydrogenase (HPGD). P15428. purified HPGD, NADH fluorescence kinetic, PGE2 substrate. Potency, µM, actives largely listed as inhibitors. 150,000 compounds, 4.3% hits. AID 894
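20 nM HPGD preincubated 15 min at room temperature with compound in 50 mM Tris-HCl pH 8, 0.01% Tween 20. Started with 1 mM NAD+ and 30 uM prostaglandin E2; NADH fluorescence (360/450 nm) read 5 times over 30-s intervals, last minus first.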
ALDH1A1 block – inhibitors of human aldehyde dehydrogenase 1A1; P00352; Purified ALDH1A1, NADH fluorescence, propionaldehyde substrate; Potency, µM (highest dose often 75.3 µM), hits mostly inhibitors; 220,000 compounds, 7.3% hits
A number is an active result; - = inactive; ? = inconclusive; . = no result given; [ ] = dose if it differs, or a comment. Compounds with a hit are over-represented: about 10% of the library has one in this group of screens. Unless noted, the call rests on the fitted dose curve; in most records, active means well fitted inhibition curve with a large enough effect (not every such curve was filed as active); inconclusive means small, poorly fitted or top-dose-only effect, or another doubt; inactive means no such curve, though single readings can be large or run the other way.

SMILES	PNC assembly inh	Lamin A splicing	12-hLO inh	HPGD inh	ALDH1A1 block
O=C1c2ccccc2C(=O)c2c1cccc2N1CCOCC1	-	-	-	-	-
COc1ccc(/C(O)=C2/C(=O)C(=O)N(CCN3CCOCC3)C2c2ccccn2)cc1 (configuration not stated)	-	-	-	.	22µM
COc1ccc(C(=O)N2C(=S)NC(=O)/C2=C\c2ccc(C)cc2)cc1	?	-	-	28µM	?
CCOC(=O)c1nn(-c2ccc(F)cc2)c(-c2ccccc2)c1C(=O)c1ccccc1	-	-	-	-	11µM
Cc1cccn2cc(-c3ccc(S(=O)(=O)N4CCCCC4)cc3)nc12	.	-	.	.	-
O=C(Nc1ccccn1)c1ccc2nc(-c3ccccc3)c(-c3ccccc3)nc2c1	.	.	.	.	11µM
COc1ncc2ncc(=O)n(C[C@H]3CCCO3)c2n1	.	-	.	.	?
Cc1ccc(C(=O)c2cn(CC(=O)Nc3ccc4c(c3)OCCO4)c3nc(C)ccc3c2=O)cc1	.	-	.	.	.
CCC(=O)Nc1ccc(C(=O)N/N=C/c2ccccc2[N+](=O)[O-])cc1	-	-	-	-	28.2µM
CCOC(=O)c1sc(NC(=O)CSc2nc(C)cc(C)n2)c(C#N)c1C	-	-	-	-	-
O=C(NCCN1CCCCC1)c1ccc(-n2c(=O)c(=O)[nH]c3ccccc32)cc1	.	.	-	-	-
COc1ccccc1N1CCN(C(=O)Cn2cnc3onc(-c4ccc(F)cc4)c3c2=O)CC1	.	-	.	.	.
COc1ccc(CC(=O)OCC(=O)NC(=O)NC(C)C)cc1	-	-	-	-	-
COc1ccc(NC(=O)NC(C)(C(F)(F)F)C(F)(F)F)cc1	-	-	-	-	-
Cc1noc(C)c1-c1nc(N2CCOCC2)c2ccccc2n1	.	-	-	25µM	?
CN(CCOc1ccccc1)CC(=O)Nc1ccc(S(=O)(=O)N2CCCC2)cc1	.	-	.	.	13µM
O=C(c1ccc(N2C(=O)C3CC=C(Cl)CC3C2=O)cc1)N1CCOCC1 (configuration not stated)	.	-	.	.	-
CCC1CCCCN1S(=O)(=O)c1cc2c3c(c1)CC(=O)N3CCC2 (configuration not stated)	.	-	.	.	.
CSC1=N/C(=C\c2c(F)cccc2Cl)C(=O)S1	-	-	-	4.5µM	-
COC(=O)[C@@]1(Cc2ccccc2-c2ccco2)C=C[C@H](C)[C@@H](c2ccccc2)N1C(=O)C(F)(F)F	.	.	.	-	-
O=C(O)C/C=C(\NC(=O)OCc1ccccc1)C(=O)OCc1ccccc1	.	-[9.22 µM]	.	.	0.282µM
CCc1ccccc1N1CC(c2nnc(NC(=O)c3ccco3)s2)CC1=O (configuration not stated)	.	-	.	.	.
O=C(Nc1ccc(Cl)cc1)N1CCCN(Cc2ccccc2F)C1	-	-	-	12.6µM	-
CCOC(=O)c1c(NC(=S)Nc2ccccc2)sc2c1CCCCC2	?	?	?	-	?
CSCC[C@H](NC(=O)c1ccc(Cl)c(S(=O)(=O)N2CCCC2)c1)c1nc2ccccc2[nH]1	?	-	18µM	.	?
SMILES	PNC assembly inh	Lamin A splicing	12-hLO inh	HPGD inh	ALDH1A1 block
Cc1ccc(C(=O)CSc2nsc(C)c2C#N)cc1	-	-	-	22µM	?
Cc1cc(C)n2c(SCC(=O)Nc3c(C)n(C)n(-c4ccccc4)c3=O)nnc2n1	?	-	-	-	-
CCNS(=O)(=O)c1ccc(NC(=S)NCc2ccco2)cc1	-	-	-	-	22µM
COc1ccc(-c2cn3nc(N4CCC(C(=O)NCc5ccccc5F)CC4)sc3n2)cc1	.	-	.	.	.
CCCc1nc(SCC(=O)c2ccc(OC)cc2)c2ccccc2n1	.	.	.	.	10µM
c1ccc(OCc2nnc3n2N=C(c2ccccc2)CS3)cc1	.	-[9.22 µM]	.	.	10µM
CCSc1nnc(-c2cccs2)o1	-	-	-	-	-
CCn1cc(CNC(=S)Nc2cccc3ccccc23)cn1	.	.	.	.	6.3µM
Cc1ccc(C)n1-c1sc2c(c1C(=O)O)CCCC2	-	?	-	-	28µM
CCc1ccc(CNC(=O)CN2C(=O)CCn3nc(-c4cn(C)c5ccccc45)cc32)cc1	.	-	.	.	.
Cc1cc(C(=O)CSc2nnc(NCc3ccccc3)s2)c(C)n1C	-	?	-	18µM	-
COc1ccc(OC)c(NC(=O)CSc2ccccc2)c1	-	-	-	-	-
Cc1ccccc1CNC1CCCCC1	?	-	-	-	-
O=C(Nc1nnc(-c2ccco2)o1)c1cccc(N2C(=O)CCC2=O)c1	.	?	.	.	28µM
O=C(O)CC12CC3CC(C1)CC(n1ncc(NCC4CCCO4)c(Cl)c1=O)(C3)C2 (configuration not stated)	.	.	.	.	25µM
CCOC(=O)C1CCc2sc(N)c(C#N)c21 (configuration not stated)	-135	-	-	-	?
Cc1cc(C)nc(NS(=O)(=O)c2ccc(NC(=O)C3(c4ccccc4)CCCC3)cc2)n1	-115.2	-	-	.	-
COC(=O)C1=C(C)N(CCc2ccc(OC)c(OC)c2)C(=O)/C1=C\c1ccc(O)cc1	-116	-	-	-	25µM
COc1ccc(C2=C(C)C(N3CCC(C(=O)NCc4ccco4)CC3)=NS2(=O)=O)cc1	.	-	.	.	.
O=C(c1cc([N+](=O)[O-])ccc1N1CCOCC1)N1CCOCC1	-	-	-	-	-
CCOc1cc(-c2ccc(OC(=O)c3ccc(Cl)cc3)c(OC)c2)cc(=O)c2c(C)oc(C)c12	.	-	.	.	.
CCn1c(=O)c(C(=O)Nc2ccccc2C)c(O)c2ccccc21	-100.0	-	-	?	-
Oc1c(N=NC(=S)Nc2ccccc2F)c2ccccc2n1Cc1ccc(F)cc1	.	.	.	.	16µM
COc1ccc(C(=O)N/C(=C\c2cccc([N+](=O)[O-])c2)C(=O)Nc2cccc(C(=O)O)c2)cc1	.	.	.	.	13µM
CO[C@H]1COC(=O)[C@H](C)COC(=O)[C@H](C)NC(=O)C/C=C\[C@H]1C	.	.	.	.	-[13.5 µM]
SMILES	PNC assembly inh	Lamin A splicing	12-hLO inh	HPGD inh	ALDH1A1 block
COCCNC(=O)c1sc2ncn(CC(=O)N3CCCCC3)c(=O)c2c1C	-	-	-	-	-
CSc1sc(C)cc1/C=N/O	-	-	-	16µM	-
Cc1ccc(-n2c(CCc3ccccc3)nnc2SCC(=O)NCc2ccccc2)cc1C	-	-	-	-	?
Cc1cccc(C)c1NC(=S)NC(C)CCc1ccccc1 (configuration not stated)	-82.3	-	?	-	-
Cc1nc2c(sc3nc4c(cc32)COC(C)(C)C4)c(=O)o1	-	-	-	-	28µM
CCCn1c(N2CCN(C(=O)Nc3ccccc3)CC2)nc2ccccc21	.	?	.	.	-
Cc1ccc(NCCC(=O)c2ccc(Cl)cc2)cc1	-	?	-	-	1.4µM
CC(C)c1nn2c(=O)cc(COC(=O)CNC(=O)c3ccccc3)nc2s1	.	-	.	.	.
O=C(CCc1ccc(O)cc1)c1c(O)cc(O)cc1O[C@@H]1O[C@H](CO)[C@@H](O)[C@H](O)[C@H]1O	.	.	-	?	-
O=C(CSc1nnc(SCc2cccc3ccccc23)s1)Nc1ccc(C(=O)O)cc1	.	-	.	.	-
COc1ccc(NC(=O)CSc2nc3ccccc3n2CC(=O)N(C)C2CCCCC2)cc1	.	-	.	.	.
Cc1cc(SCC(=O)NCc2ccccc2Cl)nc(=O)[nH]1	.	-	.	.	.
